Source: PubChem BioAssay AID485350 (ICCB-Longwood Screening Facility, Harvard Medical School, 2010)
Values joined by “and” are separate entries in the source; they are usually repeats but may differ in a detail not shown here. Equal entries are not always repeated. Among all 84,000 compounds or so, about 95 (0.1%) were called active. No stated cut-off is given here; in the data, active means inhibition above about 25% (passing the limit was not always enough); inactive means the rest. The list comes from a sample in which actives are over-represented; it also holds similar structures and randomly drawn compounds.

Tested on: BasE (2,3-dihydroxybenzoate-AMP ligase), Acinetobacter baumannii ATCC 17978
Test: inhibitors of A. baumannii BasE – biochemical, Acinetobacter baumannii ATCC 17978, fluorescence polarization, primary screen (AID 485350);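 further: 0% = negative plate control signal and 100% = positive plate control signal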
Details: purified BasE, fluorescence polarization binding displacement; active compounds read high; concentration not given here

Row | SMILES | inhibition
1 | Cc1occc1C(=O)Nc1cccc(-c2nn[nH]n2)c1 | 1.61% (inactive)
2 | O=C(OCCN1CCCCC1)c1ccc(F)cc1 | -3.82% (inactive)
3 | CC(Oc1ccc(F)cc1)C(=O)O (centres undefined) | -0.06% (inactive)
4 | C=CCN1C(=O)S/C(=C\c2ccc(OCC(=O)OC)cc2)C1=O | 0.73% (inactive)
5 | N#CCSc1[nH]c(=O)c(-c2nc(-c3ccccc3)cs2)cc1C#N | 1.84% (inactive)
6 | C=CCn1c(COc2ccccc2F)nnc1SC(C)C(=O)NC(N)=O (centres undefined) | 0.29% (inactive)
7 | O=c1c(OCCc2ccccc2)c(-c2ccco2)oc2ccccc12 | 5.62% (inactive)
8 | Cc1ccc(N2C(=O)CCC(C(=O)OCc3nnc(-c4ccccc4)o3)C2c2cccs2)cc1 (centres undefined) | 1.51% (inactive)
9 | Cc1nn(CCC#N)c2nc(-c3ccc(F)cc3)cc(C(=O)O)c12 | 0.45% (inactive)
10 | OCC1OC(Oc2ccc3cc(Br)ccc3c2)C(O)C(O)C1O (centres undefined) | -1.6% (inactive)
11 | Cc1csc(NC(=O)C2CCC(CNS(=O)(=O)c3cccc4nsnc34)CC2)n1 (centres undefined) | 28.5% (active)
12 | COc1ccc(S(=O)(=O)N(C)CC(=O)N2CCCC2)cc1 | -1.85% (inactive)
13 | C=CCN(S(=O)(=O)c1ccc(Cl)cc1)S(=O)(=O)c1ccccc1OC | 5.47% (inactive)
14 | O=C(O)c1cccnc1SCc1cc(=O)n2cc(Br)ccc2n1 | 1.25% (inactive)
15 | CC1CN(C(=O)CSc2nc3scc(-c4ccccc4)c3c(=O)n2N)CC(C)O1 (centres undefined) | 1.03% (inactive)
16 | O=C(CSc1cccc[n+]1[O-])c1cc2c3c(c1)CC(=O)N3CCC2 | 1.79% (inactive)
17 | O=C(Nc1ccccc1)Nc1ccc(Cl)c(Cl)c1 | 2.62% (inactive)
18 | CN(CC(=O)Nc1ccccc1Cl)Cn1nc(-c2ccco2)oc1=S | 1.44% (inactive)
19 | O=C(CCC1CC(=O)OC1c1ccccc1)Nc1nccs1 (centres undefined) | 0.54% (inactive)
20 | COC(=O)C(NC(=O)c1ccc(Cl)cc1)C(F)(F)F (centres undefined) | 7.11% (inactive)
21 | CCN(Cc1ccccc1)C(=O)c1cccc(N2C(=O)CCC2=O)c1 | 1.51% (inactive)
22 | Cc1ccc(S(=O)(=O)N(C)CC(=O)O)cc1 | 0.19% (inactive)
23 | CCN(CC)Cc1cc(C(=O)O)co1 | -4.35% (inactive)
24 | Cc1cc(C(=O)OCC(=O)c2cc(C)n(-c3ccc(Cl)cc3)c2C)no1 | 1.57% (inactive)
25 | CCSc1nnc(CNc2ccc(F)cc2)n1-c1ccc(C)cc1 | 1.16% (inactive)
26 | CC1CN(C(=O)COC(=O)c2cccc3ccccc23)CC(C)O1 (centres undefined) | 1.48% (inactive)

Row | SMILES | inhibition
27 | Cn1c(=O)c2c(SC/C(O)=C(\C#N)c3nc4ccccc4[nH]3)nc(C(C)(C)C)nc2n(C)c1=O | 0.74% (inactive)
28 | CC(C)[C@H](NC(=O)C1CCCCC1)c1nc2ccccc2[nH]1 | -0.24% (inactive)
29 | COc1cccc(-c2noc(COC(=O)c3ccccc3-c3ccccc3C#N)n2)c1 | 1.11% (inactive)
30 | CC1CN(CC(=O)Nc2ccccc2C(C)C)CC(C)O1 (centres undefined) | -1.49% (inactive)
31 | CCC(CC)=NNC(=O)c1cc(-c2ccccc2)n[nH]1 | 0.72% (inactive)
32 | O=C(CSc1nc2cc3c(cc2c(=O)n1Cc1ccc2c(c1)OCO2)OCO3)NCCc1ccccc1 | 0.07% (inactive)
33 | COC(=O)CCC1(C(=O)O)CCOC(C)(C)C1 (centres undefined) | 0.97% (inactive)
34 | COc1ccc(CC(=O)N/N=C2/CC(=O)CC(C)(C)C2)cc1 | -0.19% (inactive)
35 | CCN(C(=O)COc1ccc(Cl)cc1C)c1ccccc1 | 0.83% (inactive)
36 | Cc1cc(N2CCN(C)CC2)nc2ccc(NC(=O)NC3CCCC3)cc12 | -2.82% (inactive)
37 | Cc1ccc(S(=O)(=O)Nc2nc(O)c(C3=c4ccccc4=NC3=O)s2)cc1 | 2.18% (inactive)
38 | Cc1cc(-c2nn(C)c(=O)c3ccccc23)cc(C)c1OC(=O)Nc1ccc(Cl)cc1 | 1.43% (inactive)
39 | COC(=O)c1ccc(/C=N/O)cc1 | 1.3% (inactive)
40 | O=C(CCNC(=O)NC12CC3CC(CC(C3)C1)C2)Nc1ccc(-n2cnnn2)cc1 | 2.05% (inactive)
41 | OC(CN1CCCCC1)CN1c2ccccc2Sc2ccccc21 (centres undefined) | -0.28% (inactive)
42 | Cc1ccc(/C=C/C(=O)OCC(=O)c2cc(C)c(C)cc2C)o1 | 1.01% (inactive)
43 | O=C(OCC(=O)N1CCOCC1)c1ccc(Cl)cc1 | 0.53% (inactive)
44 | O=C1CCC2(C(=O)OCCCn3c(=O)[nH]c4ccccc43)Sc3ccccc3N12 (centres undefined) | 1.34% (inactive)
45 | C/C(=N/NC(=O)CCc1ccccc1)C1CC1 | 2.92% (inactive)
46 | S=c1[nH]nc(-c2ccncc2)n1/N=C/c1cccnc1 | -0.5% (inactive) and 1.06% (inactive)
47 | Cc1ccc(NC(=O)CCn2c(=O)sc3ccccc32)cc1C | 2.16% (inactive)
48 | O=C1Cc2ccccc2C(=O)N1Cc1ccccn1 | 4.89% (inactive)
49 | CCc1c(C)c(C#N)c2nc3ccccc3n2c1N1CCN(Cc2cc(Cl)ccc2OC)CC1 | 0.68% (inactive)
50 | Cc1cc(C(=O)OCc2cc(=O)oc3cc4c(cc23)CCC4)c(C)o1 | -0.6% (inactive)
51 | Cc1nn2cnnc2c(C)c1CCC(=O)NCCCc1ccccc1 | -4.03% (inactive)
52 | Cc1cc(C)n(C(=O)N2c3ccccc3Sc3ccccc32)n1 | 2.13% (inactive)

Row | SMILES | inhibition
53 | CC12CCC(=O)N1C(C(=O)OCc1cc(=O)n3cc(Br)ccc3n1)CS2 (centres undefined) | 3.92% (inactive)
54 | CC(=O)NCCC(=O)Nc1nccs1 | -1.55% (inactive)
55 | O=C(Nc1ccncc1)OCCc1ccccn1 | 4.83% (inactive)
56 | O=C(CSc1ncnc2c1nnn2Cc1ccc(F)cc1)NC1CCCC1 | -1.58% (inactive)
57 | Cc1cc(/C=N/N2C(=O)c3ccccc3C2=O)cc(C)c1O | 0.22% (inactive)
58 | CCN=c1sc(C(=O)Nc2ccccc2)c(C)n1CC | -0.02% (inactive)
59 | O=C1Nc2ccccc2OC1CC(=O)N1CCN(Cc2ccc3c(c2)OCO3)CC1 (centres undefined) | -0.54% (inactive)
60 | CCOC(=O)c1c(C)oc2ncnc(N(C)Cc3ccccc3)c12 | 1.14% (inactive)
61 | CCCN(CCC)Cc1ccc(CNc2nc(-c3ccc(OC)cc3)no2)o1 | -0.49% (inactive)
62 | Cc1cc(C)n(-c2ccc(C(=O)OCC(=O)C(C)(C)C)cc2)n1 | -0.47% (inactive)
63 | Cc1cc(C)n(-c2ccc(Cl)c(C(=O)OCC(=O)NCc3ccco3)n2)n1 | 1.59% (inactive)
64 | CCOc1cc(C(=O)CCC(=O)O)ccc1O | 0.21% (inactive)
65 | CCNC(=O)c1ccc(OCc2c(C)noc2C)c(OC)c1 | -0.55% (inactive)
66 | COCCn1c(C)cc(C(=O)CSc2nc(C)c(C)n2C2CCCCC2)c1C | -0.27% (inactive)
67 | Cc1ccc(Nc2nc(N)nc(CSc3nc4c(n3-c3ccccc3)CCCC4)n2)cc1 | -1.36% (inactive)
68 | CC(Sc1nnc(N)s1)C(=O)NCCC1=CCCCC1 (centres undefined) | 2.13% (inactive)
69 | CCOc1ccc(-n2cc(C(=O)N3CCN(c4ccccc4OC)CC3)c3cc(OC)c(OC)cc3c2=O)cc1 | 0.29% (inactive)
70 | CCn1cnc2c(=O)oc3ccc(S(=O)(=O)N4CCN(c5cc(Cl)ccc5C)CC4)cc3c21 | 2.98% (inactive)
71 | S=C(Nc1cccnc1)Nc1ccccc1N1CCCCC1 | 3.7% (inactive)
72 | Cc1ccccc1Nc1nc(N)nc(CNCc2ccccc2)n1 | 5.66% (inactive)
73 | CN(C(=S)NCc1ccccc1)C1CCCCC1 | 1.12% (inactive)
74 | C=CCN(CC=C)C(=O)CSc1nnc2c3ccccc3n(C)c2n1 | 4.82% (inactive)
75 | CCN(CC)CC(O)Cn1c(=O)n(CC(O)CN(CC)CC)c(=O)n(CC(O)CN(CC)CC)c1=O (centres undefined) | -0.02% (inactive)
76 | O=C(NCCSc1ncc(-c2ccccc2)[nH]1)c1ccco1 | -0.84% (inactive)
77 | Nn1c(SCC2CCCCO2)nnc1-c1ccncc1 (centres undefined) | 1.26% (inactive)
78 | FC(F)Oc1ccc(-c2csc(=Nc3cccnc3)n2C2CC2)cc1 | 3.62% (inactive)

Row | SMILES | inhibition
79 | CSc1nnc(C)n1Cc1ccccc1 | -0.73% (inactive)
80 | COc1ccc(-c2noc(C3CCN(C(=O)OC(C)(C)C)CC3)c2C(=O)O)cc1 | 1.39% (inactive)
81 | Cc1noc(/C=C/N2CCOCC2)c1S(=O)(=O)N(C)CCc1ccc(Cl)cc1 | 3.54% (inactive)
82 | Nc1ccccc1C(=O)NCC1CCCO1 (centres undefined) | -4.47% (inactive)
83 | COc1ccccc1NC(=O)c1ccc(N2CC3CC(C2)c2cccc(=O)n2C3)c(NC(=O)c2cccnc2)c1 (centres undefined) | -1.5% (inactive)
84 | CCCc1nnc(SCC(=O)N2CCCc3ccccc32)n1CC | -5.47% (inactive)
85 | Cc1cc2nc(N(C)C)c3ccccc3n2n1 | 2.28% (inactive)
86 | O=C(Cn1c(=O)oc2ccccc21)NCc1ccccc1 | -2.65% (inactive)
87 | CCOC(=O)c1c(-c2ccco2)csc1NC(=O)COC(=O)Cn1[nH]c(=O)c2ccccc2c1=O | 3.28% (inactive)
88 | COCC(C)NC(=O)Nc1c[nH]c2ccccc12 (centres undefined) | -1.24% (inactive)
89 | CCN1C(=O)/C(=C/N(C(C)=O)c2ccccc2)OC1=S | 1.08% (inactive)
90 | CN(C)CCN=c1cc(-c2ccccc2)oc2ccc(Cl)cc12 | -2.16% (inactive)
91 | Cc1oc(-c2cccc(Cl)c2)nc1CN1CCCC(C(=O)N2CCN(c3cccc(Cl)c3)CC2)C1 (centres undefined) | -0.15% (inactive)
92 | CCCCNc1ncc2c(n1)c(=O)c(C#N)c1[nH]c3ccccc3c(=O)n12 | -8.32% (inactive)
93 | C=CCn1c(CCSCc2ccc(OC)cc2)n[nH]c1=S | -0.73% (inactive)
94 | COC(=O)c1cc(S(=O)(=O)N(CCCN2CCOCC2)C2CCN(C)CC2)cn1C | -0.33% (inactive)
95 | C/C(=N\NC(=O)NC1CCCCC1)c1ccc(OC(F)F)cc1OC(F)F | 1.32% (inactive)
96 | O=S(=O)(NCc1ccc2c(c1)OCO2)c1cccc2nsnc12 | 0.67% (inactive)
97 | CCOCCCNc1nc2ccccc2nc1NS(=O)(=O)c1cccc2nsnc12 | 0.69% (inactive)
98 | O=C(N/N=C/c1cccnc1)c1ccc(CN2CCOCC2)cc1 | 1.66% (inactive)
99 | CCCCn1c(N)c(N(C(=O)c2ccc(Cl)c(Cl)c2)C2CCCC2)c(=O)[nH]c1=O | 2.21% (inactive)
100 | CCN(Cc1ccc2c(c1)OCCO2)C(=O)c1ccc(-n2cccn2)cc1 | -0.56% (inactive)
101 | CCOCCCn1c(CC(N)=O)n[nH]c1=S | 0.4% (inactive)
102 | C(=N\n1cnnc1)/c1ccc(OC2OCCOC2Oc2ccc(/C=N/n3cnnc3)cc2)cc1 (centres undefined) | 1.12% (inactive)
103 | CCCCN(C)S(=O)(=O)c1ccc2c(c1)CCN2C(=O)CCC(=O)O | 1.97% (inactive)
104 | Cc1cccc(NC(=O)NCC(=O)NC2CC2)c1 | -0.65% (inactive)
